Screening results as filed in PubChem BioAssay.
This excerpt belongs to a sample that is enriched for hits.
FH mod: Identification of activators of human fumarate hydratase by quantitative high-throughput screening; FH coupled MDH/diaphorase resazurin fluorescence, 15 min; Potency, µM (top dose mostly 79.9 µM), usual class: inhibitors; 54,000 compounds, 0.22% hits; further: the screen sought activators but most active calls are inhibition curves; nearly all actives have a fitted effect of over 45% in size
Target sequence (P07954 whole entry, looked up): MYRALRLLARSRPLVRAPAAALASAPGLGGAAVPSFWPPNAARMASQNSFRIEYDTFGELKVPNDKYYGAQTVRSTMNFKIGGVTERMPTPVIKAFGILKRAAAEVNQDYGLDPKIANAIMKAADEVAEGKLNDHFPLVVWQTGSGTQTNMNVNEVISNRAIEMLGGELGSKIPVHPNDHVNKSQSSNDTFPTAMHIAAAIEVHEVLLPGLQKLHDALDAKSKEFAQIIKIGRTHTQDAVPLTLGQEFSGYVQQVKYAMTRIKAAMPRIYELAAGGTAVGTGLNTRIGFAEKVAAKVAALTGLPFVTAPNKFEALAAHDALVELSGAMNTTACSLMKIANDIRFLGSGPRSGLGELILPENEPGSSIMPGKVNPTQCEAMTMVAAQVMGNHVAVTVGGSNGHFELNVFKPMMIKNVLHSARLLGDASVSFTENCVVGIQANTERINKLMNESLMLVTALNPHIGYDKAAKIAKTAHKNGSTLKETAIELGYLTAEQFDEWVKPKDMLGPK
p53null 32C kill: qHTS Screen for Compounds that Selectively Target Cancer Cells with p53 Mutations: Cytotoxicity of p53 Null Cells at the Permissive Temperature | H1299-neo p53 null cells, ATP luminescence, 24 h, 32C | Potency, µM (highest dose often 46.1 µM), usual class: cytotoxic | 55,000 compounds, 0.62% hits; further: nearly all actives have a fitted effect of over 55% in size
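H1299-neo (p53 null) cells, 600/well, treated 24 h at 32C with compound up to 46 uM; ATPlite luminescence viability, normalized to DMSO and 100 uM tamoxifen; AC50 by Hill fit.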
p53null 39C tox: qHTS Screen for Compounds that Selectively Target Cancer Cells with p53 Mutations: Cytotoxicity of p53 Null Cells at the Nonpermissive Temperature. AID 904, 2007. 55,000 compounds, 0.97% hits. Potency, µM (top dose mostly 46.1 µM), hits mostly cytotoxic. H1299 p53-null (neo) cells, 39C, ATPlite viability, 24 h; further: nearly all actives have a fitted effect of over 50% in size
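Concentration-response (up to 46 uM) was run for 24 h at the nonpermissive 39C on H1299-p53A138V or H1299-neo cells. ATP content was measured with ATPlite luminescence. AC50 values were Hill-modeled after normalizing between DMSO and 100 uM tamoxifen killing.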
NTMT1 inhibitor: Primary qHTS for Inhibitors of N-terminal methyltransferase 1 (NTMT1): MTaseGlo Assay; NTMT1 MTase-Glo SAH luminescence, purified enzyme; 59,000 compounds, 2.5% hits; Potency, µM (doses to about 114 µM), most hits filed as inhibitors; N-terminal Xaa-Pro-Lys N-methyltransferase 1 (Homo sapiens), Q9BV86; further: nearly all actives have a fitted effect of over 65% in size
Target sequence (Q9BV86 whole entry, looked up): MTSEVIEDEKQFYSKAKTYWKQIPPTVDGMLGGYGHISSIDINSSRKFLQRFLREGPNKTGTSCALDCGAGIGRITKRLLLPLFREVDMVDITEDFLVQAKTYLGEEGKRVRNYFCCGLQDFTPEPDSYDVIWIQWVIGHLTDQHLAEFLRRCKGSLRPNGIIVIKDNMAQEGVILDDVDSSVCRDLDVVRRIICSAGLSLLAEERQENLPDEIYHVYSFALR
DYRK1A inh-1: Assay for Inhibitors of Dual-Specificity Tyrosine-(Y)-Phosphorylation Regulated Kinase 1A (Kinase-Glo assay); shares compounds with NTMT1 inhibitor; recombinant DYRK1A, Kinase-Glo ATP depletion luminescence; Potency, µM (top dose mostly 76.9 µM), actives largely listed as inhibitors; 100 compounds, 80% hits; AID 2705, 2010
CLK4 inh-1: Confirmation Assay for Inhibitors of CDC-like Kinase 4 (Kinase-Glo Assay): SAR round 2; recombinant Clk4, Kinase-Glo ATP luminescence, 4.5 h; 90 compounds, 90% hits; shares compounds with NTMT1 inhibitor; Potency, µM (top dose mostly 76.9 µM), hits mostly inhibitors
CLK4 inh-2: Kinase Inhibition Study on Inhibitors of CDC-like Kinase 4 (Reaction Biology data): SAR round 2; shares compounds with NTMT1 inhibitor; 65 compounds, 100% hits; Reaction Biology kinase assay, 10 uM ATP; Potency, µM, hits mostly inhibitors; calls by dose curve
DYRK1A inh-2: Kinase Inhibition Study on Inhibitors of Dyrk1a (Reaction Biology data); Potency, µM, hits mostly inhibitors; Reaction Biology kinase assay, 10 uM ATP; shares compounds with NTMT1 inhibitor; 65 compounds, 90% hits;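 active means compounds that showed inhibition of Dyrk1a and received a fitted potency; inactive means compounds that showed no inhibition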
CLK2 RBC: Kinase Inhibition Study on Inhibitors of CDC-like Kinase 2 (Reaction Biology data); Potency, µM, actives largely listed as inhibitors; shares compounds with NTMT1 inhibitor; Reaction Biology kinase assay, 10 uM ATP; 65 compounds, 90% hits;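 active means compound that inhibits Clk2 kinase in the dose series, with an IC50 potency reported; inactive means no inhibition seen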
CLK3 inh: Kinase Inhibition Study on Inhibitors of CDC-like Kinase 3 (Reaction Biology data); Potency, µM, hits mostly inhibitors; AID 504428, 2011; shares compounds with NTMT1 inhibitor; 65 compounds, 40% hits; recombinant CLK3 kinase assay, 10 uM ATP;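 active means compounds that inhibited Clk3 enough in the ten-dose series to give a half-maximal potency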
DYRK1B RBC: Kinase Inhibition Study on Inhibitors of Dyrk1b (Reaction Biology data). shares compounds with NTMT1 inhibitor. 65 compounds, 80% hits. Potency, µM, usual class: inhibitors. Recombinant Dyrk1b kinase assay, 10 uM ATP;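 active means compounds whose dose response shows an inhibitor phenotype against the kinase Dyrk1b; inactive means compounds showing no inhibitor phenotype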
CLK1 RBC: Kinase Inhibition Study on Inhibitors of CDC-like Kinase 1 (Reaction Biology data); shares compounds with NTMT1 inhibitor; recombinant Clk1 kinase assay, 10 uM ATP; Potency, µM, usual class: inhibitors; 65 compounds, 90% hits;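 active means compounds that block the splicing kinase Clk1 enough to give a fitted half-inhibition concentration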
Sfp qHTS opt: qHTS Assay for Inhibitos of Bacillus subtilis Sfp phosphopantetheinyl transferase (PPTase): Chemistry Optimization Followup; purified Sfp PPTase enzyme activity, qHTS; AID 540350, 2011; shares compounds with NTMT1 inhibitor; Potency, µM (doses to about 114 µM), hits mostly inhibitors; 230 compounds, 78% hits
HM489 growth: qHTS for Inhibitos of Bacillus subtilis Sfp phosphopantetheinyl transferase (PPTase): Chemistry Optimization Followup in B. Subtilis HM489. shares compounds with NTMT1 inhibitor. B. subtilis HM489 (acpS-) growth, BacTiter-Glo, 5 h. Potency, µM (highest dose often 114 µM), actives largely listed as inhibitors. 220 compounds, 50% hits
Sfp gel opt: Gel-Based Assay for Inhibitos of Bacillus subtilis Sfp phosphopantetheinyl transferase (PPTase): Chemistry Optimization Followup; Potency, µM (titrated, usually from 250 µM), most hits filed as inhibitors; shares compounds with NTMT1 inhibitor; 220 compounds, 54% hits; purified Sfp PPTase, gel-based product detection
Sfp inh gel: qHTS Assay for Inhibitors of Bacillus subtilis Sfp phosphopantetheinyl transferase (PPTase): Gel Based Assay. AID 602362, 2012. Potency, µM (highest dose often 250 µM), usual class: inhibitors. shares compounds with NTMT1 inhibitor. 45 compounds, 90% hits. purified Sfp PPTase, gel-based product detection
Sfp inh SAR2: qHTS Assay for Inhibitors of Bacillus subtilis Sfp phosphopantetheinyl transferase (PPTase): SAR Round 2. shares compounds with NTMT1 inhibitor. purified Sfp enzyme, PPTase activity, qHTS. Potency, µM (titrated, usually from 57.1 µM), actives largely listed as inhibitors. 230 compounds, 87% hits. AID 602370, 2012
hGST A1-1 inh: qHTS Assay for Inhibitors of Bacillus subtilis Sfp phosphopantetheinyl transferase (PPTase): SAR in hGST A1-1; Potency, µM (doses to about 114 µM), most hits filed as inhibitors; hGST A1-1 enzyme activity counter-screen, qHTS; 55 tested, under 10 active; shares compounds with NTMT1 inhibitor; AID 602391, 2012
HSD17B4 inh: Extended Characterization of HPGD Inhibitors: Counterscreen Against HSD17b4; shares compounds with NTMT1 inhibitor; purified HSD17B4, estradiol/NAD+, NADH fluorescence; Potency, µM (doses to about 57.1 µM), usual class: inhibitors; 230 compounds, 10% hits
ALDH1A1 inh: Extended Characterization of HPGD Inhibitors: Counterscreen Against ALDH1A1; AID 743195, 2013; recombinant ALDH1A1, NADH fluorescence, propionaldehyde/NAD+; Potency, µM (doses to about 57.1 µM), most hits filed as inhibitors; 230 compounds, 93% hits; shares compounds with NTMT1 inhibitor
NNMT inh: Counterscreen qHTS for Inhibitors of N-terminal methyltransferase 1 (NTMT1): NNMT MTaseGlo assay; 120 compounds, 10% hits; NNMT MTase-Glo luminescence, SAH detection; AID 1645878, 2021; shares compounds with NTMT1 inhibitor; Potency, µM (highest dose often 57.1 µM), most hits filed as inhibitors
Large screens that a line does not name were inactive (follow-up assays come after a bar, where shown). Unless noted, the call rests on the fitted dose curve; in most records, active means well fitted curve in the direction sought with a large enough effect; inconclusive means small, poorly fitted or top-dose-only effect, or another doubt; inactive means no such curve, though single readings can be large; an effect the other way counts as inactive or inconclusive.

CN(C)CCCNc1ncnc2ccc(-c3ccc4c(c3)OCO4)cc12	NTMT1 inhibitor inconclusive (no result: FH mod, p53null 32C kill, p53null 39C tox) | CLK4 inh-1 1.04µM
COc1ccnc(NC(=S)N2CCN(c3ccc(Cl)cc3Cl)CC2)c1	NTMT1 inhibitor inconclusive (no result: FH mod, p53null 32C kill, p53null 39C tox) | Sfp qHTS opt 2.96µM | HM489 growth 13.2µM | Sfp gel opt 7.94µM | Sfp inh gel 3.38µM | Sfp inh SAR2 0.46µM | hGST A1-1 inh inactive | HSD17B4 inh inactive | ALDH1A1 inh 4.29µM
O=C(Nc1ccc(C(=O)Nc2nccs2)cc1)c1ccc2ccccc2c1	none (no result: FH mod, p53null 32C kill, p53null 39C tox)
S=C(Nc1cc(Cl)ccn1)N1CCN(c2cccc(Cl)c2Cl)CC1	NTMT1 inhibitor inconclusive (no result: FH mod, p53null 32C kill, p53null 39C tox) | Sfp qHTS opt 4.08µM | Sfp inh SAR2 15.6µM | hGST A1-1 inh inactive | HSD17B4 inh inactive | ALDH1A1 inh 6.81µM
O=C(O)c1ccnc2cc(-c3nc4ccccc4n3CCN3CCCCC3)sc12	FH mod 12.6µM (no result: p53null 32C kill, p53null 39C tox) | NNMT inh inactive
Cc1c(Cl)cccc1NC(=S)N1CCN(c2ncccn2)CC1	none (no result: FH mod, p53null 32C kill, NTMT1 inhibitor)
CN[C@@H]1[C@@H](O)[C@@H](O[C@@H]2[C@@H](O)[C@H](O[C@H]3O[C@@H]([C@@H](C)NC)CC[C@H]3N)[C@@H](N)C[C@H]2N)OC[C@]1(C)O	none (no result: p53null 32C kill, p53null 39C tox)
Fc1cccc(CNc2ncnc3ccc(-c4ccc5c(c4)OCO5)cc23)c1	none (no result: FH mod, p53null 32C kill, p53null 39C tox)
Clc1ccccc1-c1ccc2ncnc(NCc3ccc4c(c3)OCO4)c2c1	none (no result: FH mod, p53null 32C kill, p53null 39C tox)
CCNCc1nc2c(N)nc3ccccc3c2n1CC(C)(C)O	none (no result: p53null 32C kill, p53null 39C tox)
COc1cccc(CNc2nc3ccccc3n2CCN2CCCCC2)c1OC	none (no result: FH mod, NTMT1 inhibitor)
NCCNc1ncnc2ccc(-c3ccc4c(c3)OCO4)cc12	none (no result: FH mod, p53null 32C kill, p53null 39C tox, NTMT1 inhibitor) | DYRK1A inh-1 0.184µM | CLK4 inh-2 8.44 | DYRK1A inh-2 5.47µM | CLK2 RBC 6.42µM | CLK3 inh 15µM | DYRK1B RBC inactive | CLK1 RBC 5.56µM
CCOC(=O)c1[nH]c2ccc(OC)cc2c1NC(=S)N1CCN(c2cccc(Cl)c2)CC1	none (no result: FH mod, NTMT1 inhibitor)
Cc1cnc(Nc2ccc(F)cc2Cl)nc1-c1c[nH]c(C(=O)NC(CO)c2cccc(Cl)c2)c1 (centres undefined)	none (no result: p53null 32C kill, p53null 39C tox) | NNMT inh inactive
